In the library only some 2.2% were active in any assay of this set; here they are far more common.
Giardia kill – kills Giardia lamblia; Giardia lamblia trophozoite viability; activity change, % at 7.66 µM, hits read low; hit rate 0.15% among 340,000; in the data active = activity change below about -80%; inconclusive = between about -30% and that limit;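 also: parasites exposed to compound for two days anaerobically before the ATP read; % is scaled to controls: 0 for no effect and ±100 for the full control effect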
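Anaerobic 48 hrs incubation at 37 deg C of 100 trophozoites/well with test compounds; ATPLite 1-Step luminescence, 15-30 min RT, reports cellular ATP as viability.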
mIDH1 inhibitor – inhibitors of human mutant IDH1 R132H. O75874. IDH1-R132H enzyme, NADPH consumption, diaphorase/resazurin fluorescence. Potency, µM (series often up to 76.6 µM), without a hit: top-dose activity change, negative = inhibition, most hits filed as inhibitors. hit rate 0.093% among 390,000. AID 602179; also: potency is read from the fitted curve at half-maximal effect; % is scaled to controls: 0 for no effect and ±100 for the full control effect; nearly all actives have a fitted effect of over 65% in size
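IDH1-R132H (0.5 ug/mL dispensed) in pH 7.5 Tris buffer was preincubated 30 min with compound, then given a substrate mix of 0.016 mM NADPH and 2 mM alpha-KG for 80 min at room temperature; remaining NADPH was read by diaphorase/resazurin fluorescence.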
TrxR1 substrate – rat thioredoxin reductase 1 substrate activity | O89049 | purified TrxR1 substrate turnover, NADPH consumption readout | Potency, µM (highest dose often 114 µM), inactives show top-dose activity change, negative = substrate turnover | hit rate 0.01% among 390,000; also: potency is read from the fitted curve at half-maximal effect; % is scaled to controls: 0 for no effect and ±100 for the full control effect; nearly all actives have a fitted effect of over 50% in size
Target sequence (O89049 whole entry, looked up): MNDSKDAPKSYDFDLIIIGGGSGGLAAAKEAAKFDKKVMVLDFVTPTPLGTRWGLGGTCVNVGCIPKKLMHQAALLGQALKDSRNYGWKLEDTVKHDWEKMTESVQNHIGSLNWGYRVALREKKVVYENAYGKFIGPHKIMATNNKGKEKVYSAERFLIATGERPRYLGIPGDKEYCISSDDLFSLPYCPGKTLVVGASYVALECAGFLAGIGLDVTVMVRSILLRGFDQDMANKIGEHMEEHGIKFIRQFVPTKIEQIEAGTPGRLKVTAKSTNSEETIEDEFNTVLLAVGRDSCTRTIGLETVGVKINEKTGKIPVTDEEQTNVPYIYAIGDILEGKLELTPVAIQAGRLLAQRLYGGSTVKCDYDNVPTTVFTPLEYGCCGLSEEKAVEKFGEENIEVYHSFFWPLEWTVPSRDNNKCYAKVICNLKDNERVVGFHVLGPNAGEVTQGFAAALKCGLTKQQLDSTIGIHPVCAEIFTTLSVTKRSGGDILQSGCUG
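Rat TrxR1, dispensed at 90 nM, was prereduced with 400 uM NADPH (final) for 5 min at ~22 deg C, then incubated with compound 15 min before 400 uM selenite. A first-read NADPH fluorescence drop versus no-compound background flagged substrates.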
IL-2 act – IL-2 activation; IL-2 activation reporter assay, cell-based qHTS; stimulated with anti-CD3/CD4/CD28 beads; in transgenic mouse T cells; hit rate 0.065% among 360,000; AID 652025; activation, % (series mostly up to about 46 µM); in the data active = activation above about 50%; inconclusive = mostly about 30% to 49%; also: 0% is about no effect
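Readout: EGFP and DsRed signals by fluorescent plate cytometry. Unstimulated transgenic mouse T cells received compound 60 min before antibody-bead stimulation, then incubated 18 h at 37 degrees C.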
TrxR1 inh – blocks rat thioredoxin reductase 1 | O89049 | recombinant rTrxR1, NADPH fluorescence consumption, selenite substrate | Potency, µM (series often up to 114 µM), for inactives: at the top dose activity change, negative = inhibition, actives largely listed as inhibitors | hit rate 1% among 390,000; also: potency is read from the fitted curve at half-maximal effect; % is scaled to controls: 0 for no effect and ±100 for the full control effect; nearly all actives have a fitted effect of over 65% in size
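Rat TrxR1 (90 nM in the dispensed reagent) was pre-reduced with 400 uM NADPH for 5 min at room temperature, then incubated with compound for 15 min. After 400 uM selenite was added, NADPH fluorescence (Ex 340/Em 450 nm) was followed for 8 min.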
BRCA1 expr up – activators of BRCA1 expression; MCF7-BRCA1-FFLuc reporter, luminescence, 48 h; response scale: scaled: vehicle 0%, 10 µM genistein 100%; Potency, µM (top dose mostly 46.1 µM), without a hit: at the highest dose activation, actives largely listed as activators; hit rate 1.1% among 380,000; AID 624202; also: potency is read from the fitted curve at half-maximal effect; nearly all actives have a fitted effect of over 80% in size
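Luminescence from a BRCA1-driven firefly luciferase in MCF7 cells was the read-out, taken 15 min after substrate addition following 48 h compound exposure at 37 °C. Data were normalized to a 10 microM genistein control and DMSO vehicle.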
An asterisk follows results filed as active; ? = inconclusive; / = not tested or not shown; [ ] = dose if it differs, or a comment. Unless noted, calls follow the shape of the dose curve; as a rule, active = well fitted curve in the direction sought with a large enough effect; inconclusive = small, poorly fitted or top-dose-only effect, or another doubt; inactive = no such curve, though single readings can be large; an effect the other way counts as inactive or inconclusive.

SMILES | Giardia kill | mIDH1 inhibitor | TrxR1 substrate | IL-2 act | TrxR1 inh | BRCA1 expr up
O=C(C(=O)c1ccc(O)cc1)c1ccccc1 | -23 | -6% | -6% | 0 | 4% | 11%
CN(C)/C=C1/C=C(c2ccccc2)OC1=O | -23 | 9% | -3% | -4 | 22µM* | 14%
CNS(=O)(=O)c1cccc(C(=O)OCc2cc(C(C)=O)ccc2OC)c1 | 1 | 2% | 5% | 1 | 18%[57.1 µM] | 0%
COC(=O)N1C(=O)[C@](c2ccc(Cl)cc2)(C(C)C)N1C(=O)OC | -8 | 12% | 4% | -1 | 7.9µM* | -25%
CCc1nc(SCc2ccc(OC)cc2)n[nH]1 | -18 | -9% | -4% | -1 | 5% | 11µM*
COc1ccc(NC(=S)N=Nc2c(O)[nH]c3ccccc23)cc1 | -9 | -3% | -8% | 0 | -1% | -7%
O=C(NNC(=O)c1cccc2ccccc12)c1ccc(Cl)cc1Cl | -7 | -3% | -7%[2.29 µM] | 0 | 14%[57.1 µM] | 13µM*
COC(=O)c1ccccc1NC(=O)N1CCC(n2c(C)nc3cccnc32)CC1 | / | 12% | 8%[57.1 µM] | / | 3%[57.1 µM] | /
CCOc1ccccc1NC(=O)Cn1nc(-c2ccco2)ccc1=O | -6 | 14% | 3% | 1 | 32µM* | -12%
CS(=O)(=O)N(CC(=O)NC1CCCCC1)Cc1ccc(F)cc1 | 15 | 7% | -17%[57.1 µM] | 1 | 37%[57.1 µM] | 0%
COc1ccc(-n2ccnc(NCCc3ccc(S(N)(=O)=O)cc3)c2=O)cc1Cl | / | 0% | -1%[57.1 µM] | / | -6%[57.1 µM] | 0%
Cc1ccc(OCC(=O)NCC(c2ccc(Cl)cc2)N2CCCCC2)cc1 (configuration not stated) | / | -7% | -8% | / | 6% | /
O=C(NCc1ccccc1)c1ccc(-c2ccccc2F)o1 | -9 | 6% | 0% | -3 | 20% | 11µM*
N/C(=N\OC(=O)c1ccc2c(c1)OCO2)c1ccc(Cl)cc1 | -18 | 3% | 11% | 0 | 29% | 8.9µM*
COc1cccc(C(N)=O)c1 | 0 | 2% | 6% | 0 | 14% | 5%
CC(=O)Nc1ccc(NC(=O)c2nc(S(=O)(=O)Cc3cccc(C)c3)ncc2Cl)cc1 | -12 | 2% | 3% | -7 | 10µM* | -20%
Cc1cccc(NCCC(=O)c2ccc(Br)cc2)c1 | -5 | 3% | -3% | -2 | 25µM* | 62%
COc1ccc(/C(N)=N/OC(=O)c2ccc3c(c2)OCO3)cc1 | -3 | 5% | -5% | 1 | -8% | 3.2µM*
COc1ccc(/C=C/C(=O)NCCCN2CCCC2)cc1 | -1 | 0% | 1% | 1 | 5% | -8%
O=C(CN1CCN(C(c2ccccc2)c2ccccc2)CC1)N1CCOCC1 | 0 | 0% | 8% | -1 | 4% | 0%
Cc1ccc2oc(C(=O)Nc3nc(-c4ccc(F)cc4)ns3)c(C)c2c1 | / | 2% | 2% | / | 26% | /
